The supplement of paper PMC7411054
Counter-ions that a name gives are not always drawn.

Assays:
Details in all cases: treatment time: 24 h
HepG2-TUBA1B-RELA [1] = assay: lowest phenotypically active concentration; higher = less potent
How it was run: (§1)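 Phenotypic activity depended on meeting both a deviation and a reproducibility criterion. The fifteen gene-edited A549, HepG2 and WPMY1 reporter lines were treated at 0.3, 1, 3 or 9 µM for 24 h, four wells each, then imaged live with features normalised to solvent control wells. Deviation required ≥3 of 4 wells past the 95th percentile of control Euclidean distances, and reproducibility a median replicate Pearson correlation above the 95th percentile of non-replicates.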

WPMY1-ACTB-RAB5A [2] = assay: as above
How it was run: as §1

WPMY1-CANX-COX4 [3] = assay: as above
How it was run: as §1

WPMY1-GM130-SQSTM1 [4] = assay: as above
How it was run: as §1

WPMY1-TUBA1B-RELA [5] = assay: as above
How it was run: as §1

A549-CANX-COX4 = assay: phenotypically active (imaging signature differs from DMSO and reproducible) at any of 0.3-9 uM (binary (1 = active, 0 = inactive)); higher = active
How it was run: as §1

A549-TP53BP1-CLTA = assay: as above
How it was run: as §1

HepG2-ACTB-RAB5A = assay: as above
How it was run: as §1

HepG2-CANX-COX4 = assay: as above
How it was run: as §1

HepG2-GM130-SQSTM1 = assay: as above
How it was run: as §1

HepG2-TP53BP1-CLTA = assay: as above
How it was run: as §1

HepG2-TUBA1B-RELA [6] = assay: as above
How it was run: as §1

WPMY1-ACTB-RAB5A [7] = assay: as above
How it was run: as §1

WPMY1-CANX-COX4 [8] = assay: as above
How it was run: as §1

WPMY1-GM130-SQSTM1 [9] = assay: as above
How it was run: as §1

WPMY1-TP53BP1-CLTA = assay: as above
How it was run: as §1

WPMY1-TUBA1B-RELA [10] = assay: as above
How it was run: as §1

| Compound | lowest phenotypically active concentration (HepG2-TUBA1B-RELA [1]) | lowest phenotypically active concentration (WPMY1-ACTB-RAB5A [2]) | lowest phenotypically active concentration (WPMY1-CANX-COX4 [3]) | lowest phenotypically active concentration (WPMY1-GM130-SQSTM1 [4]) | lowest phenotypically active concentration (WPMY1-TUBA1B-RELA [5]) | phenotypically active (A549-CANX-COX4) | phenotypically active (A549-TP53BP1-CLTA) | phenotypically active (HepG2-ACTB-RAB5A) | phenotypically active (HepG2-CANX-COX4) | phenotypically active (HepG2-GM130-SQSTM1) | phenotypically active (HepG2-TP53BP1-CLTA) | phenotypically active (HepG2-TUBA1B-RELA [6]) | phenotypically active (WPMY1-ACTB-RAB5A [7]) | phenotypically active (WPMY1-CANX-COX4 [8]) | phenotypically active (WPMY1-GM130-SQSTM1 [9]) | phenotypically active (WPMY1-TP53BP1-CLTA) | phenotypically active (WPMY1-TUBA1B-RELA [10]) |
| --- | --- | --- | --- | --- | --- | --- | --- | --- | --- | --- | --- | --- | --- | --- | --- | --- | --- |
| Nc1cc(C(F)(F)F)c(-c2cc(N3CCOCC3)nc(N3CCOCC3)n2)cn1 [buparlisib] | 3 µM | 3 µM | 1 µM | 1 µM | 3 µM | 1 (active) | 1 (active) | 1 (active) | 1 (active) | 1 (active) | 1 (active) | 1 (active) | 1 (active) | 1 (active) | 1 (active) | 1 (active) | 1 (active) |
| NCCNS(=O)(=O)c1cccc2cnccc12 [H-9 dihydrochloride] |  | 9 µM |  |  |  | 0 (inactive) | 0 (inactive) | 0 (inactive) | 0 (inactive) | 0 (inactive) | 0 (inactive) | 0 (inactive) | 1 (active) | 0 (inactive) | 0 (inactive) | 0 (inactive) | 0 (inactive) |
| COc1cc2nccc(Oc3ccc(NC(=O)NC4CC4)c(Cl)c3)c2cc1C(N)=O [lenvatinib] |  | 1 µM |  |  |  | 0 (inactive) | 0 (inactive) | 0 (inactive) | 0 (inactive) | 0 (inactive) | 0 (inactive) | 0 (inactive) | 1 (active) | 0 (inactive) | 0 (inactive) | 0 (inactive) | 0 (inactive) |
| CCN(CC)CCCC(C)Nc1ccnc2cc(Cl)ccc12 (centres undefined) [chloroquine] | 1 µM | 3 µM | 3 µM | 3 µM | 9 µM | 0 (inactive) | 1 (active) | 1 (active) | 1 (active) | 1 (active) | 1 (active) | 1 (active) | 1 (active) | 1 (active) | 1 (active) | 1 (active) | 1 (active) |
| O=c1[nH]cc(F)c(=O)[nH]1 [5-Fluorouracil] | 3 µM |  |  |  |  | 1 (active) | 1 (active) | 1 (active) | 1 (active) | 1 (active) | 1 (active) | 1 (active) | 0 (inactive) | 0 (inactive) | 0 (inactive) | 1 (active) | 0 (inactive) |
| C/C(=C/C(=O)Nc1ccccc1C(=O)O)c1ccc2ccccc2c1 |  |  |  |  |  | 0 (inactive) | 0 (inactive) | 0 (inactive) | 0 (inactive) | 0 (inactive) | 0 (inactive) | 0 (inactive) | 0 (inactive) | 0 (inactive) | 0 (inactive) | 0 (inactive) | 0 (inactive) |
| Cc1ccc(S(=O)(=O)/C=C/C#N)cc1 |  |  | 9 µM | 9 µM |  | 0 (inactive) | 0 (inactive) | 0 (inactive) | 0 (inactive) | 0 (inactive) | 0 (inactive) | 0 (inactive) | 0 (inactive) | 1 (active) | 1 (active) | 0 (inactive) | 0 (inactive) |
| Clc1ccc2nsnc2c1NC1=NCCN1 [tizanidine] |  |  |  |  |  | 0 (inactive) | 0 (inactive) | 0 (inactive) | 0 (inactive) | 0 (inactive) | 0 (inactive) | 0 (inactive) | 0 (inactive) | 0 (inactive) | 0 (inactive) | 0 (inactive) | 0 (inactive) |
| C[C@H]1O[C@H](O[C@H]2[C@H](O)[C@@H](O)[C@@H](O[C@H]3[C@H](O)[C@@H](O)[C@H](O)O[C@@H]3CO)O[C@@H]2CO)[C@H](O)[C@@H](O)[C@@H]1N[C@H]1C=C(CO)[C@@H](O)[C@H](O)[C@H]1O [Acarbose] |  |  |  |  |  | 0 (inactive) | 0 (inactive) | 0 (inactive) | 0 (inactive) | 0 (inactive) | 0 (inactive) | 0 (inactive) | 0 (inactive) | 0 (inactive) | 0 (inactive) | 0 (inactive) | 0 (inactive) |
| N#Cc1c(NC(=O)c2cccc3ccccc23)sc2c1CCCC2 | ≤ 0.3 µM | ≤ 0.3 µM | ≤ 0.3 µM | ≤ 0.3 µM | ≤ 0.3 µM | 1 (active) | 1 (active) | 1 (active) | 1 (active) | 1 (active) | 1 (active) | 1 (active) | 1 (active) | 1 (active) | 1 (active) | 1 (active) | 1 (active) |
| CN1CCN(C2=Nc3cc(Cl)ccc3Nc3ccccc32)CC1 [clozapine] |  |  |  | 9 µM |  | 0 (inactive) | 0 (inactive) | 0 (inactive) | 0 (inactive) | 0 (inactive) | 0 (inactive) | 0 (inactive) | 0 (inactive) | 0 (inactive) | 1 (active) | 0 (inactive) | 0 (inactive) |
| Cc1c2oc3c(C)ccc(C(=O)NC4C(=O)NC(C(C)C)C(=O)N5CCCC5C(=O)N(C)CC(=O)N(C)C(C(C)C)C(=O)OC4C)c3nc-2c(C(=O)NC2C(=O)NC(C(C)C)C(=O)N3CCCC3C(=O)N(C)CC(=O)N(C)C(C(C)C)C(=O)OC2C)c(N)c1=O (centres undefined) [Actinomycin D] | ≤ 0.3 µM | ≤ 0.3 µM | ≤ 0.3 µM | ≤ 0.3 µM | ≤ 0.3 µM | 1 (active) | 1 (active) | 1 (active) | 1 (active) | 1 (active) | 1 (active) | 1 (active) | 1 (active) | 1 (active) | 1 (active) | 1 (active) | 1 (active) |
| C/C(=C/c1ccc(C(=O)O)cc1)c1ccc2c(c1)C(C)(C)CCC2(C)C |  |  | 9 µM | 3 µM |  | 0 (inactive) | 0 (inactive) | 0 (inactive) | 0 (inactive) | 0 (inactive) | 0 (inactive) | 0 (inactive) | 0 (inactive) | 1 (active) | 1 (active) | 1 (active) | 0 (inactive) |
